Out of some 220,000 compounds screened, about 910 (0.41%) were called active.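 How the source made its calls: active means primary inhibition above the hit cutoff, then over 50% inhibition at one or more dose response concentrations (cut at about 23% in these data, passing the limit was not always enough); inconclusive means conflicting primary data, or primary hits not chosen for dose response; inactive means low primary inhibition, or under 50% at every dose.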 This excerpt belongs to a sample that is enriched for actives. Potency and affinity values are given separately.
Each compound was assayed against Aminopeptidase N (Plasmodium falciparum (isolate 3D7)) (UniProt O96935) (assay: malaria alanyl aminopeptidase activity blockers – biochemical, fluorogenic H-Leu-NHMec substrate, 1536-well (AID 1445;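 further: plate controls were DMSO full reaction for no effect and no enzyme background for full effect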)). Conditions: recombinant M1AAP, H-Leu-NHMec fluorogenic kinetic assay; at 30 µM, stronger effect = higher value unless noted.
Aminopeptidase N (Plasmodium falciparum (isolate 3D7)), sequence (O96935 whole entry, looked up): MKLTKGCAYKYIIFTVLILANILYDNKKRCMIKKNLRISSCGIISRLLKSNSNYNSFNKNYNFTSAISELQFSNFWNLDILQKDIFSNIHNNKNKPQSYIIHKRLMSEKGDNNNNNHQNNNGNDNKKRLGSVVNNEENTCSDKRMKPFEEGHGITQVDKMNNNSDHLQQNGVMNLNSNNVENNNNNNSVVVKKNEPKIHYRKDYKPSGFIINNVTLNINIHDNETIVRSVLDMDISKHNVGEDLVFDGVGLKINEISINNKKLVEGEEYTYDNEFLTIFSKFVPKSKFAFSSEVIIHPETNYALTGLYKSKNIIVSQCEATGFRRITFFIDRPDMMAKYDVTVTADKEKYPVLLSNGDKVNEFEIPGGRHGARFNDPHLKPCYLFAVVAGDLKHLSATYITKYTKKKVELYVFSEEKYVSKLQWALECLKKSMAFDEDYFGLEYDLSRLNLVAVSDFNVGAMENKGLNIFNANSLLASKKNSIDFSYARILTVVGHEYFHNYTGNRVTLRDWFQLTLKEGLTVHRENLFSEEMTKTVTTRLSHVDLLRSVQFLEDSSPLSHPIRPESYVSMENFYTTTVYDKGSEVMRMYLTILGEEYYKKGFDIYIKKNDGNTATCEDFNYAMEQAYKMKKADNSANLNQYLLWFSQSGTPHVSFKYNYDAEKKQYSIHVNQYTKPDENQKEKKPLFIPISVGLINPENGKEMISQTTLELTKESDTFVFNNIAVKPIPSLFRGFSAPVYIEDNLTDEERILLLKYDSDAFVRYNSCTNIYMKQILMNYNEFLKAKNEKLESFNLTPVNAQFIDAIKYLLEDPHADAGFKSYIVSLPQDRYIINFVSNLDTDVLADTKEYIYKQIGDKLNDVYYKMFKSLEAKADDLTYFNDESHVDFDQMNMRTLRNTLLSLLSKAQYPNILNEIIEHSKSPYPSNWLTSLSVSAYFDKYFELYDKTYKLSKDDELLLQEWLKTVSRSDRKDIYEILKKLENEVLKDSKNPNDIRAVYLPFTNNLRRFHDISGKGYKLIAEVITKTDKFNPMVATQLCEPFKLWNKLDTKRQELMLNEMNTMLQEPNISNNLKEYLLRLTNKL

inhibition, inactive:
NS(=O)(=O)c1ccc(CCn2c(=S)[nH]c3ccc(F)cc3c2=O)cc1 -3.16%
CCc1ccc(NC(=O)COc2ccc(/C=C(/C#N)c3nc4ccccc4[nH]3)cc2OC)cc1 11%
CCOP(=O)(OCC)C(Nc1ccccc1)c1ccco1 (stereo not given) 0.74%
O=C(Cn1cccc1C(=O)c1ccccc1)NCc1ccccn1 4.68%
Cc1cccc(OCCOCCSc2ncccn2)c1 11.6%
Cc1noc(NS(=O)(=O)c2ccc(NC(=O)c3ccc(OC(C)C)cc3)cc2)c1C 4.64%
CCC(O)(CC)C(=O)N/N=C/c1cc(Br)cc(Br)c1O 30.1%
CCOc1ccc(/C=C2/SC(=S)N(C(C(=O)O)c3ccccc3)C2=O)cc1OCC (stereo not given) 12.1%
COc1ccc(NC(=O)C(C)N2C(=O)c3ccccc3C2=O)cc1S(=O)(=O)N1CCOCC1 (stereo not given) 9.37%
COC(=O)CCC(=O)NNC(=O)Cc1ccccc1 1.14%
Cc1ccc(C(=O)N2CCN(S(=O)(=O)c3ccccc3)CC2)cc1 1.63%
CC1CN(Cc2c(O)ccc3c2oc(=O)c2ccccc23)CC(C)O1 (stereo not given) 4.75%
O=C(O)CCCC(=O)NNc1ncnc2ccccc12 13.7%
COCc1c(C(=O)OC)nnn1-c1ccccc1 -5.18%
Cc1ccc(S(=O)(=O)/N=C2/C=C(Sc3ncn[nH]3)C(=O)c3ccccc32)cc1 14.9%
Cc1cc(C)c2[nH]c(=O)c(=O)[nH]c2c1 4.16%
COc1cccc(N2CCN(CC(=O)Nc3nnc(-c4ccccc4)s3)CC2)c1 -5.75%
COc1ccc(NC(=O)CSc2ccc(-c3cccs3)nn2)c(OC)c1 4.92%
CCN(CC)CCN(C(=O)c1ccc(S(=O)(=O)N2CCCCC2)cc1)c1nc2cc3c(cc2s1)OCO3 -2.92%
Cn1cc(-c2nnnn2-c2ccc(Cl)cc2)c(=O)c2ccccc21 -1.66%
O=C(CCCCCN1C(=O)c2ccccc2C1=O)NCc1ccco1 19.7%
Cn1c(=O)n(-c2cccc(Cl)c2)c(=O)n1C 4.63%
COc1ccc2[nH]c(=O)c(CN(Cc3nnnn3Cc3ccco3)C3CCCCC3)cc2c1 16%
COc1ccc(-c2cc(-c3nnc(-c4ccncc4)o3)c3ccccc3n2)cc1 7.37%
CC(C)CC1=NN2C(=N)/C(=C\c3coc4ccccc4c3=O)C(=O)N=C2S1 58%
COc1ccc(C(=O)Nc2cc(C(=O)NCCc3ccccc3)ccc2Cl)cc1 13.3%
COC(=O)/C=C/c1ccsc1NC(C)=O 7.35%
COc1ccc2c(CC(=O)NCC3CCC(C(=O)O)CC3)cc(=O)oc2c1 (stereo not given) 3.73%
COc1ccc(N=C2S/C(=C\c3ccc(OC(C)C(=O)O)c(OC)c3)C(=O)N2CCc2c[nH]c3ccccc23)cc1 (stereo not given) 31.6%
CCCc1nc2ccccc2c(=O)n1/N=C/c1ccc(O)cc1 -1.67%
O=C(Cn1nnc(-c2ccc3c(c2)OCO3)n1)N1CCOCC1 0.39%
Cc1ccccc1C(=O)NC1CCN(CC(=O)Nc2ccc3c(c2)OCO3)CC1 10.9%
O=C(c1ccc(C(F)(F)F)cc1)C1CCCN(C(=O)CN2C(=O)CSC2=O)C1 (stereo not given) -2.21%
CC(C)(C)NC(=O)COC(=O)c1nsc(Cl)c1Cl 0.52%
CCN1C(=O)C2(C(C#N)=C(N)Oc3n[nH]c(-c4ccc(Cl)cc4)c32)c2ccccc21 (stereo not given) -0.38%
CC1=C(C(=O)Nc2ccccn2)C(c2ccc(N(C)C)cc2)n2ncnc2N1 (stereo not given) -4.41%
Cc1occc1-c1nnc(SCC(=O)Nc2ccccc2)n1CCc1ccccc1 0.44%
COc1cc(/C=C/C(=O)NCCn2c(C)cc3ccccc32)cc(OC)c1OC 8.36%
O=C(c1ccco1)N1CCN(C(c2ccccc2Cl)c2nnnn2Cc2cccs2)CC1 (stereo not given) 1.56%
CCOc1nonc1C(=N)/C(C(C)=O)=C(\C)O -1.51%
Cc1ccc(C)c(NC2=NS(=O)(=O)c3ccccc32)c1 3.34%
COc1ccc(-c2cn3cccnc3n2)cc1NC(=O)c1ccc(Br)o1 11.3%
Cc1ccc(NCN2C(=O)C3CC=CCC3C2=O)cc1 (stereo not given) 2.04%
CC(C)Cc1nc2oc3c(=O)[nH]cnc3c2c2c1CCCC2 -0.28%
O=C(N[C@@H](Cc1ccc(O)cc1)C(=O)O)C(c1ccccc1)c1ccccc1 1.32%
NC(=O)c1c(NC(=O)COC(=O)c2ccc(S(=O)(=O)Nc3ccccc3)cc2)sc2c1CCCC2 6.65%
COc1ccc(C2c3c(noc3C)CC(C)(O)C2C(C)=O)cc1 (stereo not given) 0.23%
CCOC(=O)c1c(-c2ccc(OC)cc2)csc1NC(=O)CSc1ccccc1 9.31%
Cc1[nH]n(-c2cccc(Cl)c2)c(=O)c1-c1ccccc1 13.4%
O=C(CCCO)CCCCCCCCC[C@H]1N[C@H](CO)[C@@H](O)[C@@H]1O 7.45%
O=C(O)CSc1cc(NS(=O)(=O)c2cccc([N+](=O)[O-])c2)c2ccccc2c1O 19.8%
O=C(O)c1ccc(N/N=C/c2ccc(-c3cccc(Cl)c3)o2)cc1 13.1%
O=C(CNC(=O)c1ccccc1Br)N/N=C/c1ccc(O)cc1 -0.27%
NS(=O)(=O)c1ccc(N/C=C\C(=O)c2ccncc2)cc1 13%
C=CCn1c(O)c(N=NC(=O)OCC)c2ccccc21 12.7%
COC(=O)Nc1ccc(S(=O)(=O)N2CCCC(C(=O)Nc3cccnc3)C2)cc1 (stereo not given) -1.96%
O=C(/C=C\c1ccccc1OC(=O)c1ccccc1F)c1cc2ccccc2o1 6.93%
Cc1ccc(S(=O)(=O)Nc2nc(C)c(C(=O)NNS(=O)(=O)c3ccccc3)s2)cc1 3.2%
O=C(N/N=C\c1ccc(-c2ccccc2[N+](=O)[O-])o1)C1COc2ccccc2O1 (stereo not given) 5.3%
CCOc1ccc(N2CC(C(=O)Nc3ccc(S(=O)(=O)Nc4ncccn4)cc3)CC2=O)cc1 (stereo not given) 20.6%
CS(=O)(=O)N1CCC(C(=O)Nc2cccc(Cl)c2)CC1 -2.4%
CCN(CC)S(=O)(=O)c1ccc2c(c1)nc(CCC(=O)OCC(=O)Nc1cc(Cl)cc(Cl)c1)n2C 0.35%
CSCC[C@@H](C(=O)NCc1cccs1)N1Cc2ccccc2C1=O 6.93%
Cc1noc(NS(=O)(=O)c2ccc(NC(=O)CCN3C(=O)c4ccccc4C3=O)cc2)c1C 12.8%
Nc1nonc1-c1nc2ccccc2n1CC(=O)O 11.2%

Reference: PubChem BioAssay AID1445 (SRMLSC, 2008)
